Potency and outcome data for 17 compounds are collected here from PubChem BioAssay (Tox21).

Assay [1] can be described thus: qHTS assay to identify small molecule antagonists of the thyroid receptor (TR) signaling pathway (AID 743065). Note: nearly all actives have a fitted effect of over 55% in size. Note: potency is the fitted concentration of half-maximal effect. In outline: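 Antagonism measured as loss of luciferase signal in GH3 cells stably carrying a TRE-luciferase reporter, co-treated with compound and T3 (1 nM final) for 23.5 h at 37 C. Viability was read in the same well by CellTiter-Fluor.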
On the technique in general: qHTS replaces the single test concentration by a dilution series.

Assay [2] has as its system thyroid hormone receptor (rat, GH3 cells). The experiment in a line: qHTS assay to identify small molecule agonists of the thyroid receptor (TR) signaling pathway (AID 743066; calls by dose curve).
For assay [3], the target named is Estrogen receptor (Homo sapiens) (UniProt P03372). Kind of assay: qHTS assay to identify small molecule antagonists of the estrogen receptor alpha (ER-alpha) signaling pathway (AID 743069; active = well fitted curve in the direction sought with a large enough effect in the signal ratio in the repeat runs, not every such curve was filed as active; the % refers to the signal ratio). The gist of the method:
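Compound effects are measured against 17beta-estradiol stimulation in HEK293 cells with a UAS-controlled beta-lactamase reporter for ER-alpha. Exposure lasts 18 hr at 37C; LiveBLAzer B/G FRET substrate follows for 2 hr at room temperature.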

Assay [4] is described as follows: qHTS assay to identify small molecule antagonists of the estrogen receptor alpha (ER-alpha) signaling pathway - cell viability counter screen (AID 743074; calls by dose curve;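 note: HEK293 cells carrying ER-alpha-UAS-bla reporter stimulated with 17beta-estradiol; nearly all actives have a fitted effect of over 45% in size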).
Assay [5] has as its target Estrogen receptor (Homo sapiens) (UniProt P03372). The experiment in a line: qHTS assay to identify small molecule agonists of the estrogen receptor alpha (ER-alpha) signaling pathway (AID 743075; calls by dose curve).
Assay [6] shares this target. Kind of assay: qHTS assay to identify small molecule agonists of the estrogen receptor alpha (ER-alpha) signaling pathway using the BG1 cell line (AID 743079). Note: nearly all actives have a fitted effect of over 20% in size.
The nature of assay [7]: qHTS assay to identify small molecule antagonists of the estrogen receptor alpha (ER-alpha) signaling pathway using the BG1 cell line (AID 743080; calls by dose curve;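 note: BG1 cells stimulated with 17beta-estradiol alongside compound; series mostly up to about 70 µM; nearly all actives have a fitted effect of over 25% in size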). In outline:
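Seeding, 24 h rest, compound transfer from DMSO, 17beta-estradiol addition, 21.5 h incubation, CellTiter-Fluor (30 min, 37 C), then ONE-Glo (30 min, room temperature): this sequence was run on BG1-Luc-4E2 reporter cells.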

A short description of assay [8]: qHTS assay to identify small molecule antagonists of the estrogen receptor alpha (ER-alpha) signaling pathway using the BG1 cell line - cell viability counter screen (AID 743081).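 Note: compound given together with 17beta-estradiol as the ER stimulus; series mostly up to about 70 µM; nearly all actives have a fitted effect of over 45% in size.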
The target in another assay is Aromatase (Homo sapiens) (UniProt P11511). The experiment in a line: qHTS assay to identify aromatase inhibitors (AID 743083). Note: series mostly up to about 70 µM; nearly all actives have a fitted effect of over 55% in size.
Aromatase (Homo sapiens), sequence (P11511 whole entry, looked up): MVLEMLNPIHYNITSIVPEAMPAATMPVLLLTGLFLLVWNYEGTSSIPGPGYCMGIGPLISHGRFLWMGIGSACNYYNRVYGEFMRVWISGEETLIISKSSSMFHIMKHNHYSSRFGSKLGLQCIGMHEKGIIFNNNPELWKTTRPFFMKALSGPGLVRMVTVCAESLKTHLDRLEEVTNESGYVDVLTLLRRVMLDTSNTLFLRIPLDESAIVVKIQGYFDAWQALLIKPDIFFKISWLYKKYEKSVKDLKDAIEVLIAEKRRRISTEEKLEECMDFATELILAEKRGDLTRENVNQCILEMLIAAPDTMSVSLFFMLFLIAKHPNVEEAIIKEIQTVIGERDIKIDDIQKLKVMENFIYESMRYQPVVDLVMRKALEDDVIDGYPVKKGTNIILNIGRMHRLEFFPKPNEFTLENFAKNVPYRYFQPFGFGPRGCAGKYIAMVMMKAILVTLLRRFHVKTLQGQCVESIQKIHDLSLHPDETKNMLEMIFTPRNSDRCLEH
Assay [9] can be described thus: qHTS assay to identify aromatase inhibitors - cell viability counter screen (AID 743084).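 Note: cells stimulated with testosterone during compound exposure; nearly all actives have a fitted effect of over 55% in size.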
Assay [10] addresses Aryl hydrocarbon receptor (Homo sapiens) (UniProt P35869). Kind of assay: qHTS assay to identify small molecule that activate the aryl hydrocarbon receptor (AhR) signaling pathway (AID 743085).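 Note: HG2L7.5c1 human HepG2 liver cells with stably integrated DRE-driven firefly reporter; series mostly up to about 70 µM; nearly all actives have a fitted effect of over 15% in size.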 The gist of the method:
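Reporter assay in engineered HepG2 line HG2L7.5c1, whose plasmid carries twenty dioxin responsive elements upstream of firefly luciferase. Treatment lasted 24 h at 37C; ONE-Glo luminescence gauged induction.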

Assay [11] in a line: qHTS assay to identify small molecule that activate the aryl hydrocarbon receptor (AhR) signaling pathway - cell viability counter screen (AID 743086). Note: series mostly up to about 70 µM; nearly all actives have a fitted effect of over 45% in size. The gist of the method: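 Cytotoxicity counter screen: CellTiter-Fluor signal (30 min, 37 C) in 4000 HepG2 cells/well carrying the DRE-luciferase reporter, following 24 h compound exposure at 37 C.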
A short description of assay [12]: qHTS assay to identify small molecule antagonists of the peroxisome proliferator-activated receptor gamma (PPARg) signaling pathway - cell viability counter screen (AID 743194). Note: nearly all actives have a fitted effect of over 55% in size. In outline:
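Viability was measured as CellTiter-Glo luminescence in GeneBLAzer PPARg UAS-bla HEK293H cells. These cells had been exposed 17 h at 37 C to compounds together with rosiglitazone at 50 nM final, with the beta-lactamase readout taken in the same wells.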

A short description of assay [13]: qHTS assay for small molecule agonists of the antioxidant response element (ARE) signaling pathway (AID 743202; active = well fitted activation curve with a large enough effect in the signal ratio in the repeat runs, not every such curve was filed as active; the % refers to the signal ratio; note: potency is the fitted concentration of half-maximal effect). In outline:
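An ARE-responsive beta-lactamase gene stably integrated in HepG2 cells serves as reporter. After 5 h plating and 16 h compound incubation at 37 C, fluorescence of the B/G FRET substrate was measured.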

Assay [14] in a line: qHTS assay for small molecule agonists of the antioxidant response element (ARE) signaling pathway - cell viability counter screen (AID 743203; calls by dose curve; note: nearly all actives have a fitted effect of over 55% in size). The gist of the method: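 CellSensor ARE-bla HepG2 cells, 2,000 per well, rested 5 hrs at 37C/5% CO2, then exposed to compound in DMSO for 16 hrs; viability read as CellTiter-Glo luminescence after 30 min at room temperature, in the reporter wells.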

Assay [15] is described as follows: qHTS assay for small molecule activators of the heat shock response signaling pathway - cell viability counter screen (AID 743209). Note: nearly all actives have a fitted effect of over 50% in size. In outline: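 CellSensor HSE-bla HeLa cells, plated overnight at 37 C/5% CO2, were exposed to compounds in DMSO for 5 h at 37 C. Viability was then read in the same wells by CellTiter-Glo luminescence after 30 min at room temperature.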

Assay [16] can be described thus: qHTS assay for small molecule activators of the heat shock response signaling pathway (AID 743210; active = well fitted activation curve with a large enough effect in the signal ratio in the repeat runs, with a control signal flat, not every such curve was filed as active; the % refers to the signal ratio;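 note: HeLa cells with beta-lactamase reporter driven by heat shock elements; series mostly up to about 63 µM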). The gist of the method:
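In HSE-bla HeLa cells, 5 h compound incubation (37 C) precedes addition of LiveBLAzer B/G substrate; after 2.5 h at room temperature, fluorescence intensity indicates reporter induction.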

Assay [17] concerns the target Peroxisome proliferator-activated receptor gamma (Homo sapiens) (UniProt P37231). Kind of assay: qHTS assay to identify small molecule agonists of the peroxisome proliferator-activated receptor gamma (PPARg) signaling pathway (AID 743094; active = well fitted activation curve with a large enough effect in the signal ratio in the repeat runs, not every such curve was filed as active; the % refers to the signal ratio). The gist of the method: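 GeneBLAzer PPARg UAS-bla HEK293H cells carrying a stably integrated beta-lactamase reporter were pre-incubated 5 h at 37C, then exposed to compounds in DMSO for 17 h at 37C; LiveBLAzer B/G FRET substrate was added for 1 h at room temperature and fluorescence read.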

The target is the same in assay [18]. The experiment in a line: qHTS assay to identify small molecule antagonists of the peroxisome proliferator-activated receptor gamma (PPARg) signaling pathway (AID 743191; calls by dose curve; note: series mostly up to about 63 µM; nearly all actives have a fitted effect of over 30% in size). The gist of the method: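 Beta-lactamase reporter under UAS control in HEK293H PPARg-bla cells; compound treatment 17 h at 37C. Read-out: fluorescence intensity after 1 h room-temperature incubation with LiveBLAzer B/G FRET substrate.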

Inconclusive results are not listed. Active and inactive are the calls of the source. Unless noted, calls come from the whole dose curve; as a rule, active = well fitted curve in the direction sought with a large enough effect in the repeat runs; inconclusive = weak or mixed curves; inactive = no such curve, though single readings can be large; an effect the other way counts as inactive or inconclusive.

Aryl hydrocarbon receptor (Homo sapiens), sequence (P35869 whole entry, looked up): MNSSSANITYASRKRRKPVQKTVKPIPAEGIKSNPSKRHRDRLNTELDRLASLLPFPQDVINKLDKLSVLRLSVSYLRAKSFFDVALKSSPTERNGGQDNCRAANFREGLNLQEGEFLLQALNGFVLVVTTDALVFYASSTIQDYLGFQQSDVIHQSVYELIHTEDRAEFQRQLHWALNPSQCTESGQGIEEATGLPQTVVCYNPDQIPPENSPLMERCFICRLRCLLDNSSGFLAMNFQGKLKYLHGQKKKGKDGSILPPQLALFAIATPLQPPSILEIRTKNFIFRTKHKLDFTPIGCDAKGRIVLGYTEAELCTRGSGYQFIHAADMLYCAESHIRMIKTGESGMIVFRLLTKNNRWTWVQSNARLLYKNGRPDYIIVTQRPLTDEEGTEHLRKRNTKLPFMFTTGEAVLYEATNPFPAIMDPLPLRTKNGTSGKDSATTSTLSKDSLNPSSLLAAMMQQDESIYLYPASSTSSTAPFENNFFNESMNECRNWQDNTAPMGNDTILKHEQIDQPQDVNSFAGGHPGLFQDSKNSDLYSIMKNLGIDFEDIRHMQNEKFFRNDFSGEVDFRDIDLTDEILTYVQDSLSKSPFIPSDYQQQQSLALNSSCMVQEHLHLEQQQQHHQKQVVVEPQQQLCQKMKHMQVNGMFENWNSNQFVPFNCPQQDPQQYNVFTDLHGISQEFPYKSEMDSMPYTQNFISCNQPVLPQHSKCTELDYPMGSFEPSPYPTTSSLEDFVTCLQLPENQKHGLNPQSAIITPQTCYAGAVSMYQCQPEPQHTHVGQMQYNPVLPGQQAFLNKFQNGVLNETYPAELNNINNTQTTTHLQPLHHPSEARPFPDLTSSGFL
Peroxisome proliferator-activated receptor gamma (Homo sapiens), sequence (P37231 whole entry, looked up): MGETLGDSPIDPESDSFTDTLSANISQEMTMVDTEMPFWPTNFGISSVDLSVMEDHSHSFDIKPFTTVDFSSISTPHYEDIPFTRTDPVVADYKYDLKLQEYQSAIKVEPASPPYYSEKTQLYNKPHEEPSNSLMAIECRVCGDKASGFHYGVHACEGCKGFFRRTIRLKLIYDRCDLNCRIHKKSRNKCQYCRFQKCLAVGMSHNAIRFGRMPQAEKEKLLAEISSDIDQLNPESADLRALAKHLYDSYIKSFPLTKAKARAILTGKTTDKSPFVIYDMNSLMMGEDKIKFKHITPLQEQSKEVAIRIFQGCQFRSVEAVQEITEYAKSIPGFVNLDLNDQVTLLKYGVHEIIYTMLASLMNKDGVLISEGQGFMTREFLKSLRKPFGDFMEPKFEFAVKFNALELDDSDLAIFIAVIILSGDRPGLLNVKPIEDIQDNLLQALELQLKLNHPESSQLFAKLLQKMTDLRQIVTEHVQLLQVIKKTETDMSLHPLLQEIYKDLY
Estrogen receptor (Homo sapiens), sequence (P03372 whole entry, looked up): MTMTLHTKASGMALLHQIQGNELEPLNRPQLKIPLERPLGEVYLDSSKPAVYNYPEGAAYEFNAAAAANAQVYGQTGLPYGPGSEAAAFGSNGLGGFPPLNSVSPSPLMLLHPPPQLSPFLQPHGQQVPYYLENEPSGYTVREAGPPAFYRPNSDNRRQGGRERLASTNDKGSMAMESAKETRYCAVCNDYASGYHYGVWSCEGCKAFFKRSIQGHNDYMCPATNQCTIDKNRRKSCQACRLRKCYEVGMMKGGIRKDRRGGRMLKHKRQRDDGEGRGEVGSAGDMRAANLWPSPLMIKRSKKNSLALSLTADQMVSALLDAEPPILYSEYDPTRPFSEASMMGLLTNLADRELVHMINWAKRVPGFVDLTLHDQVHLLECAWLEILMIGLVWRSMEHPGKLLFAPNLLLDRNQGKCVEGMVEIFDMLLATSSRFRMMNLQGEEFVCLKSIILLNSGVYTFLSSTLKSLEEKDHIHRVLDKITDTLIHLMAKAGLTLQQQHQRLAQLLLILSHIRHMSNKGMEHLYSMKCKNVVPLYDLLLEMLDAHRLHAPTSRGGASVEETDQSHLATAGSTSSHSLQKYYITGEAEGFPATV

With `COc1ccc(COC=O)cc1`, the Potency entry in assay [1], in [2], in assay [3], in assay [5], in [6] and in [7] was “inactive” each time. Further, the Potency result (with Aromatase (Homo sapiens); in assay [9]; in assay [10]; in assay [11]; in [12]; in assay [13]) was “inactive” throughout. Moreover, the call in assay [4], in [8], in assay [14] and in [15] was inactive.
For the compound `Fc1ccccc1-c1ccccc1`, the Potency entry in assay [1], in [2], in assay [3], in assay [5], in assay [6] and in assay [7] was “inactive” in each case. Besides, the Potency result (in the assay with Aromatase (Homo sapiens); in assay [9]; in [10]; in [11]; in assay [12]) was “inactive” throughout. Further, the result in assay [4], in assay [8], in [14], in [15] and in [16] was inactive.
With `CCOC(=O)Nc1ccc2c(c1)N(C(=O)CCN1CCOCC1)c1ccccc1S2`, the Potency entry in [1], in [2], in assay [3], in [5], in assay [6] and in assay [7] was “inactive” each time. Further, the Potency entry (with Aromatase (Homo sapiens); in assay [9]; in [10]; in assay [11]) was “inactive” each time. Further, the outcome in assay [4], in [8], in assay [14], in assay [15] and in [16] was inactive. For the same compound, the Potency in assay [13] was 11.9 µM (active).
For the compound `CCCC(C)CO` (stereo not drawn), the Potency result (in assay [1]; in assay [2]; with Aromatase (Homo sapiens); in assay [9]; in assay [10]; in assay [11]) was “inactive” throughout. Also, the Potency entry in assay [12] and in assay [13] was “inactive” in each case. For the same compound, the outcome in assay [4], in assay [8], in assay [17], in assay [14] and in [16] was inactive.
For `O=C(O)c1ccccc1-c1ccc(C(F)(F)F)cc1`, the Potency result (in assay [1]; in assay [2]; in assay [5]; in assay [6]; in assay [7]; with Aromatase (Homo sapiens)) was “inactive” each time. Further, the Potency result in [9], in assay [10], in [11] and in assay [13] was “inactive” in each case. Moreover, the compound was called inactive in assay [4], in assay [8], in assay [14], in [15] and in assay [16].
As for `CCCOCC(C)OCC(C)O` (stereo not drawn), the Potency entry (in assay [1]; in [2]; with Aromatase (Homo sapiens); in assay [9]; in assay [10]; in assay [11]) was “inactive” in each case. Moreover, in [12], the Potency result is “inactive”. Further, the compound was called inactive in [4], in assay [8], in [14], in assay [15] and in assay [16].
`C#CC(O)C(CC)CCCC` (stereo not drawn): the Potency result (in assay [1]; in assay [2]; with Aromatase (Homo sapiens); in assay [9]; in assay [10]; in [11]) was “inactive” throughout. Also, the Potency entry in assay [12] and in assay [13] was “inactive” in each case. The outcome in [4], in assay [8], in [17], in assay [18], in assay [14] and in [15] was inactive. The call in assay [16] was inactive.
Take `CC1(C)SC(C)(C)SC(C)(C)S1`: the Potency entry in assay [1], in assay [2], in assay [3], in assay [5], in assay [6] and in [7] was “inactive” throughout. The Potency entry (with Aromatase (Homo sapiens); in assay [9]; in assay [10]; in assay [11]; in [12]; in assay [13]) was “inactive” each time. For the same compound, the call in [4], in assay [8], in assay [17], in [14], in assay [15] and in [16] was inactive.
With `Nc1nc(F)nc2c1ncn2[C@@H]1O[C@H](CO)[C@@H](O)[C@@H]1O`, the Potency in assay [1] is 18.8 µM (active). The Potency result (in assay [2]; in assay [3]; in assay [5]; in assay [6]; in [7]; with Aromatase (Homo sapiens)) was “inactive” each time. Also, the Potency result in assay [9], in [10], in assay [11] and in [12] was “inactive” each time. For the same compound, the result in assay [4], in assay [8], in assay [14], in assay [15] and in [16] was inactive.
`N#CCN(CC#N)CCN(CC#N)CC#N`: the Potency entry in assay [1], in [2], in [11], in [12] and in assay [13] was “inactive” throughout. In addition, the compound was classed as inactive in assay [4], in assay [8], in assay [14], in [15] and in assay [16].
As for `C1COCCO1`, the Potency result in [1], in assay [2], in assay [3], in [5], in assay [6] and in [7] was “inactive” each time. Moreover, the Potency result (with Aromatase (Homo sapiens); in assay [9]; in assay [10]; in assay [11]; in assay [12]) was “inactive” in each case. Further, the compound was called inactive in assay [4], in assay [8], in [17], in [18], in [14] and in assay [15]. Besides, the result in [16] was inactive.
As for `CCOC(=O)[C@H](CCc1ccccc1)N[C@@H](C)C(=O)N1CCC[C@H]1C(=O)O`, the Potency result (in assay [1]; in [2]; with Aromatase (Homo sapiens); in [9]; in assay [10]) was “inactive” each time. The result in assay [4], in [8], in assay [17], in assay [14], in assay [15] and in assay [16] was inactive.
Consider `CCCCCCC(CCCCCCCCCCC(=O)OCC(COC(C)=O)OC(C)=O)OC(C)=O` (stereo not drawn), for which the Potency entry in assay [1], in assay [2], in [3], in assay [5], in assay [6] and in assay [7] was “inactive” each time. In addition, the Potency result (with Aromatase (Homo sapiens); in assay [9]; in [10]; in assay [11]; in assay [12]) was “inactive” each time. The result in [4], in assay [8], in assay [14], in assay [15] and in assay [16] was inactive.
Consider `CO`, for which the Potency result (in assay [1]; in [2]; with Aromatase (Homo sapiens); in assay [9]; in [10]; in [11]) was “inactive” in each case. The Potency entry in assay [13] is “inactive”. Also, the outcome in assay [4], in assay [8], in assay [14], in assay [15] and in [16] was inactive.
Regarding `CCC(=O)c1cccc(Cl)c1`, the Potency result (in assay [1]; in assay [2]; with Aromatase (Homo sapiens); in assay [9]; in assay [10]; in [11]) was “inactive” each time. For the same compound, the Potency result in assay [13] was “inactive”. Also, the result in assay [4], in assay [8], in assay [17], in assay [18], in assay [14] and in [15] was inactive. Further, in assay [16], the result was inactive.
`CCCCCCOC(=O)CC(CC(=O)OCCCCCC)(OC(=O)CCC)C(=O)OCCCCCC`: the Potency entry in [1], in [2], in assay [3], in assay [5], in [6] and in [7] was “inactive” each time. The Potency entry (with Aromatase (Homo sapiens); in [9]; in assay [10]; in assay [11]; in [12]; in assay [13]) was “inactive” each time. Moreover, the compound was called inactive in assay [4], in [8], in assay [14], in assay [15] and in [16].
Regarding `CN(C)CCn1nnnc1SCC1=C(C(=O)O)N2C(=O)[C@@H](NC(=O)Cc3csc(N)n3)[C@H]2SC1`, the Potency result (in assay [1]; in assay [2]; in the assay with Aromatase (Homo sapiens); in assay [9]; in assay [10]; in [11]) was “inactive” throughout. In assay [12], the Potency result is “inactive”. Further, the compound was called inactive in [8], in assay [17], in assay [18], in [14], in [15] and in assay [16].
